Source: PubChem
In the library only some 1.9% were active in any assay of this set; here they are far more common.
HTT cytoprotect = qHTS Multiplex Assay to Identify Dual Action Probes in a Cell Model of Huntington: Cytoprotection (ATP). PC12 HTT-Q103 induced, cytoprotection, ATP luminescence, 40 h. Potency, µM (highest dose often 56.4 µM), without a hit: cytoprotection (ATP increase), hits mostly activators. 230,000 tested, 0.14% active; note: % of control where 0% means no effect; nearly all actives have a fitted effect of over 45% in size
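Rat PC12, Q103 Htt exon1-GFP fusion, ecdysone promoter; tebufenozide inducer 100 nM final; compound titration; qHTS, 1500 cells/well; ATPlite luminescent read.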
ERK EGF inh = qHTS Assay for Inhibitors of the ERK Signaling Pathway using a Homogeneous Screening Assay; Stimulation with EGF; HEK293-V1b, EGF-stimulated phospho-ERK AlphaScreen; Potency, µM (doses to about 11.5 µM), for the others: top-dose activity change, negative = inhibition, most hits filed as inhibitors; 130,000 tested, 0.41% active; AID 1454, 2008;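 note: plate controls were stimulated vehicle wells for no effect and unstimulated vehicle basal for full effect; nearly all actives have a fitted effect of over 55% in size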
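Homogeneous cell-based phospho-ERK assay: HEK293/V1b cells in 1% FBS, compound 30 min then EGF 5 min, AlphaScreen luminescence. Activity normalized between DMSO and 25 nM EGF controls; AC50 from Hill modelling.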
HTT aggregate = qHTS Multiplex Assay to Identify Dual Action Probes in a Cell Model of Huntington: Aggregate Formation (GFP) | PC12 HttQ103-GFP aggregates, Acumen cytometry, 40 h | Potency, µM (series often up to 46.1 µM), without a hit: top-dose activity change, negative = inhibition, actives largely listed as inhibitors | 220,000 tested, 1.1% active | AID 1688, 2009; note: % is set by controls: 0 for no effect and ±100 for the full control effect; nearly all actives have a fitted effect of over 60% in size
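Aggregate formation scored by laser-scanning cytometer (488 excitation, 500–530 emission) in lysed PC12 cells expressing Q103-GFP after 100 nM tebufenozide induction; library tested in dose series, with ATPLite reagent added in the multiplex.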
NPSR antagonist = qHTS Assay for Antagonists of the Neuropeptide S Receptor: cAMP Signal Transduction. Q6W5P4. CHO-NPSR cells, cAMP TR-FRET, antagonist mode. Potency, µM (titrated, usually from 38.3 µM), for the others: top-dose activity change, negative = inhibition, actives largely listed as inhibitors. 220,000 tested, 1% active. AID 1461, 2008; note: % is set by controls: 0 for no effect and ±100 for the full control effect; nearly all actives have a fitted effect of over 50% in size
Target sequence (Q6W5P4 whole entry, looked up): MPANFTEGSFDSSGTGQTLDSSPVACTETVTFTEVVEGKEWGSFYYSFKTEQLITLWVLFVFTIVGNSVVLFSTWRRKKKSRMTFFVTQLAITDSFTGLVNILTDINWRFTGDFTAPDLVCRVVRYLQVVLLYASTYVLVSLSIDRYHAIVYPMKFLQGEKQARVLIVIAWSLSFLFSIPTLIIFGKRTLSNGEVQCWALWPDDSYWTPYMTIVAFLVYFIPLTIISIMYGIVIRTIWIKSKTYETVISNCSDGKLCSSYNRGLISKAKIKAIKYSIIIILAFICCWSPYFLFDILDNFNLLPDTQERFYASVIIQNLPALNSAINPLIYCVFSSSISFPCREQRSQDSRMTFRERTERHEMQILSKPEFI
IMPase Li cell = qHTS Assay for Identifying the Cell-Membrane Permeable IMPase Inhibitors: Potentiation with Lithium. CHO-M1 cells, IP1 TR-FRET (IP-One), carbachol + lithium. Potency, µM (titrated, usually from 59.4 µM), without a hit: at the highest dose activity, negative = IMPase inhibition, most hits filed as inhibitors. 210,000 tested, 0.35% active. AID 1457, 2008;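 note: IP1 builds up when IMPase is blocked and the TR-FRET signal falls; plate controls were basal vehicle for no effect and high inhibitor control for full effect; nearly all actives have a fitted effect of over 50% in size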
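Steps: plate 2000 CHO-M1 cells per well and culture 16–30 h; add compound and lithium; incubate 30 min, 37C; add d2-IP1 tracer and Eu cryptate anti-IP1 antibody in lysis buffer; read after 10 min at room temperature.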
Active calls of the source: *; ? = inconclusive; . = no result given; [ ] = dose if it differs, or a comment. Calls come from the whole dose curve; as a rule, active = well fitted curve in the direction sought with a large enough effect; inconclusive = small, poorly fitted or top-dose-only effect, or another doubt; inactive = no such curve, though single readings can be large; an effect the other way counts as inactive or inconclusive. Potency is the fitted concentration of half-maximal effect.

SMILES	HTT cytoprotect	ERK EGF inh	HTT aggregate	NPSR antagonist	IMPase Li cell
O=C(O)COc1ccc2nsnc2c1Cl	-6%	.	-5%	13µM*	-28%[38.3 µM]
COc1ccc(C(=O)Nc2cccc3c2C(=O)NC3=O)cc1S(=O)(=O)N1CCOCC1	-1%[10 µM]	.	14%	?	10µM*
Cc1ccccc1CS(=O)(=O)c1nnc([C@H](CC(C)C)NC(=O)OC(C)(C)C)o1	-167%[0.074 µM]	.	?	10µM*	15%[38.3 µM]
CC(=O)/C(=N/Nc1ccc([N+](=O)[O-])cc1)N1CCCc2ccccc21	2%[10 µM]	?	1%[9.22 µM]	-51%	.
Cn1c(=N)c(S(=O)(=O)c2ccccc2)cc2c(=O)n3ccccc3nc21	-17%	.	3.2µM*	-9%[46.1 µM]	24%[38.3 µM]
O=C1CSC(=S)N1/N=C/c1cccnc1	.	-3%[57.5 µM]	0.89µM*	18%	.
COc1ccc(C)cc1N1C(=N)/C(=C2/Nc3ccccc3S2)C(c2ccccc2)C1=O (centres undefined)	-33%[10 µM]	20µM*	?	-19%	12%
Cc1nc2cnc(Nc3ccccc3)nc2n(C2CC2)c1=O	-24%	.	.	.	13%
COc1cccc2[nH]c3c(N4CCCCC4)ncnc3c12	-76%[0.074 µM]	.	?	-4%[46.1 µM]	8%[38.3 µM]
O=C(Nc1nnc(-c2ccco2)o1)c1ccc([N+](=O)[O-])s1	-173%	-10%	11µM*	-12%	0%
COc1ccc(C(=O)[C@H]2[C@H]3[C@@H](C(=O)[C@@H]4OC[C@H]3O4)[C@H]3C=Cc4ccccc4N32)c(OC)c1	-3%	.	.	.	.
O=C(/C=C\c1ccco1)Nc1nc(-c2ccc3ccccc3c2)cs1	-16%[10 µM]	.	-6%	2%[46.1 µM]	.
CC(C)(C)c1cc(-c2csc(Nc3ccccc3)[n+]2Cc2ccc(C(=O)O)cc2)cc(C(C)(C)C)c1O	-5%[10 µM]	?	1%[9.22 µM]	13µM*	.
CC(C)c1ccc(/C=C2\Oc3c(ccc(O)c3CN3CCN(C)CC3)C2=O)cc1	-13%	1%	4%	10µM*	2%
CCCCCCCCCn1c2c(c(=N)c3c1CCC3)CCCC2	-76%[10 µM]	-6%	-33%[9.22 µM]	?	29%
COc1ccc(C(=O)CC(=O)c2ccc(C(C)(C)C)cc2)cc1	-41%	?	2%	.	3%
Cc1ccccc1NC(=O)c1cc(S(=O)(=O)N2CCCCC2)cs1	-14%	.	-56%	-24%[46.1 µM]	?
CN(C)c1ncnc2ccc(-c3ccccc3C#N)cc12	6%	51%	.	.	?
CCCCCCCCCCCCCC(=O)N[C@@H](C)[C@H](O)c1ccccc1	-4%	3%	.	.	-5%
Oc1cccc2ccc(Nc3ccccn3)nc12	-95%[10 µM]	.	3.5µM*	-6%[46.1 µM]	51%[38.3 µM]
CCC(C)C1=CC(=Nc2c(C)n(C)n(-c3ccccc3)c2=O)C=C(C(C)CC)C1=O (centres undefined)	-34%	16µM*	-17%	-57%	31%
Nc1nc(CC(=O)O)cs1	1%	.	.	.	3%
CC(C)[C@@H](CC(=O)N[C@@H]1CCNC[C@H]1C(=O)N[C@H](CC(=O)N[C@@H](CCC(=O)O)CC(=O)O)Cc1c[nH]c2ccccc12)NC(=O)C[C@H](Cc1c[nH]c2ccccc12)NC(=O)[C@@H]1CNCC[C@H]1N	-3%	-12%	.	.	1%
CNc1oc(-c2ccc(C)cc2)nc1P(=O)(c1ccccc1)c1ccccc1	-53%	.	-21%	13µM*	37%[38.3 µM]
C=CCCC(=O)Nc1nc(C)c(-c2csc(Nc3ccccc3OC)n2)s1	-93%	.	18µM*	-28%[46.1 µM]	8%[38.3 µM]
SMILES	HTT cytoprotect	ERK EGF inh	HTT aggregate	NPSR antagonist	IMPase Li cell
Cc1ccc(C)c(C(=O)N(Cc2nc(-c3ccc(Cl)cc3)no2)C(C)C)c1	-1%	.	22µM*	?	5%[38.3 µM]
CCN(CC)c1ccc(NC(=O)COc2ccc(N(C)S(=O)(=O)c3cccs3)cc2)cc1	-37%	?	17%	-35%	9%
O=C(O)COc1ccc(C(=O)c2cccs2)c(Cl)c1Cl	?	.	10%	.	-15%
CC1=CC(=O)C2=C(C)CC[C@@H]3[C@H](OC(=O)[C@H]3C)[C@H]12	-23%	.	.	.	.
C=C1C(=O)O[C@@H]2[C@H]3O[C@]3(C)CCC=C(C)CC[C@@H]12	-86%	6%	.	3%[46.1 µM]	11%
COC1=CC(C)C2CC3OC(=O)CC4C(C)=C(OC)C(=O)C([C@]2(C)C1=O)[C@]34C (some centres undefined)	.	22%	.	.	-2%
CN(C1=C(NC(=O)c2ccccc2)C(=O)c2ccccc2C1=O)C1CCS(=O)(=O)C1 (centres undefined)	-9%[10 µM]	5%	22µM*	?	25%
CCNc1ncc2nc(-c3ccc(Cl)cc3)c(=O)n(C[C@H]3CCCO3)c2n1	-51%	.	.	.	10µM*
Nc1nc(-c2ccccc2)c(-c2ccc([N+](=O)[O-])cc2)s1	-74%	25µM*	?	?	15%
CCCCc1nc2c(c3c1C[C@H](C)OC3)CN(C(=O)C1CC1)CC2	-19%[10 µM]	.	.	.	10%
N=C(N)c1ccc(/C=C\c2ccc(C(=N)N)cc2)cc1	14%[10 µM]	.	.	.	5%
O=C(O)c1ccc(SSc2ccc(C(=O)O)cn2)nc1	-4%[10 µM]	.	.	.	-1%
COc1cccc([C@@H]2Oc3ccc(OC)cc3C[C@H]2OC(=O)NS(=O)(=O)c2ccc(F)cc2)c1	-23%	10%	.	.	4%
O=C(NCc1ccco1)c1ccc2nc3sc4c(c3c(=O)n2c1)CCCC4	-12%[10 µM]	.	?	10µM*	11%
CCNc1ncc2nc(-c3ccc(F)cc3)c(=O)n(CCc3ccccc3)c2n1	-58%	.	.	.	5.6µM*
COc1ccc(S(=O)(=O)N2CCC(CN3C(=O)c4cccc5cccc(c45)C3=O)CC2)cc1	-5%[10 µM]	8%	14%	11%	-3%
CC(=O)N[C@@H](C(=O)O)C(C)(C)SN=O	4%	3%	.	.	27%
NC(=O)c1ncn([C@@H]2O[C@@H](CO)[C@@H](O)[C@H]2O)c1O	-7%[1.9 µM]	.	.	.	.
CC(C)CO/N=C1/C[C@@H](O)[C@@H](O)[C@@H]2[C@@H]3C(=O)N(Cc4ccccc4)C(=O)[C@H]3CC[C@H]12	-8%[10 µM]	.	.	.	.
O=C(O[C@H]1CN2CCC1CC2)N1CCc2ccccc2[C@@H]1c1ccccc1	1%	.	-5%	.	.
CCOC(=O)N1CCN(C(=O)CN(c2cc(Cl)ccc2OC)S(=O)(=O)c2ccccc2)CC1	-11%	.	8%	-17%[46.1 µM]	11%[38.3 µM]
CN1Cc2c(N3CCOCC3)nc3sc(C(=O)c4ccc(Br)cc4)c(N)c3c2CC1(C)C	-8%[10 µM]	35µM*	18%[9.22 µM]	13µM*	.
Cn1nc(C(F)(F)F)c(/C=N/OC(=O)c2ccccc2Cl)c1SCc1ccccc1Cl	-48%[10 µM]	.	10µM*	-26%[46.1 µM]	17%
CC(C)Nc1nc(-c2ccccn2)nc(-c2ccccc2)c1C#N	-20%	-4%	3.5µM*	-15%	-1%
